# HUVEC tox IL1B: toxic to HUVEC cells under IL-1B stimulation; HUVEC cell count loss, Hoechst imaging, IL-1B stimulated; cell count reduction, % at 2 µM; 0.41% of 94,000 active; AID 845;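 active = cell count reduction more than 3 SD above the screen-wide mean, cut at about 70% in these data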;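 note: normalized per plate to untreated control cells as the no-loss baseline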
# TNAP act mid DEA: activators of human TNAP at intermediate phosphate acceptor. P05186. purified TNAP, CDP-star luminescence, 100 mM DEA, 30 min; active compounds read high; scale: 0 levamisole-inhibited, 1 vehicle-only enzyme. activation factor at 20 µM. 64,000 tested, under 10 active;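 active = activation factor of at least 2 at 20 µM, relative to controls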
# Target sequence (P05186 whole entry, looked up): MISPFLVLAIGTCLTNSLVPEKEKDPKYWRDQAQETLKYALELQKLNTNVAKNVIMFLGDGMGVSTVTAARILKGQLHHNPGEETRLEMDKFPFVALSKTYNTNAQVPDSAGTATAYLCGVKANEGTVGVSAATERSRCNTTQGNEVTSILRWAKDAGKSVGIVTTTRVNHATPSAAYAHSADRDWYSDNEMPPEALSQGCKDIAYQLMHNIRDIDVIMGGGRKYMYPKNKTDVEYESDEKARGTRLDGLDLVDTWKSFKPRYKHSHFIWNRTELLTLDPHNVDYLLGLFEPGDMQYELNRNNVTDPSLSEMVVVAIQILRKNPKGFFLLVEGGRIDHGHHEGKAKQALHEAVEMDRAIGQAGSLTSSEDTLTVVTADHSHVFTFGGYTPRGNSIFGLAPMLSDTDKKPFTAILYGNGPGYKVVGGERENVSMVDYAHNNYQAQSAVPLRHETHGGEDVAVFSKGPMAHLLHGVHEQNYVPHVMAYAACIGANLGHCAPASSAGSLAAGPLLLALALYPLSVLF
# IL1B NFkB pot: enhances IL-1B driven NFkB nuclear translocation; AID 819; HUVEC IL-1B NFkB p65 nuclear translocation imaging; 0.3% of 94,000 active; activation, % at 2 µM;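 active = activation above 40%, about the mean plus 3 SD, also judged a hit on visual image review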;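 note: percent activation is computed from the nuclear over cytoplasmic p65 intensity ratio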
# PLAP activator: human PLAP activation; P05187; purified PLAP enzyme, luminescent substrate read-out; active compounds read high; activation fold at 20 µM; 1.2% of 96,000 active; AID 696; in the data active = activation fold above about 2
# NFkB transloc inh: blocks IL-1B driven NFkB nuclear translocation in HUVEC cells; HUVEC IL-1B NFkB p65 nuclear translocation imaging; inhibition, % at 2 µM; 0.43% of 94,000 active;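 active = inhibition above about 30% together with a positive call from visual inspection of the well image, limit read from the data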;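 note: nuclear over cytoplasmic p65 intensity ratio measured by imaging; 0% = IL-1B stimulated DMSO wells and 100% = unstimulated DMSO wells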
# Active calls of the source: *; x = no result shown; ! = not confirmed by another sample. A selection: hits, their analogues and other compounds. The true share with any hit is near 2.1%.
SMILES,HUVEC tox IL1B,TNAP act mid DEA,IL1B NFkB pot,PLAP activator,NFkB transloc inh
CCc1nnc(NC(=O)CCC(=O)N2CCCC2)s1,21,1,79*,0.9,-79
C=CCNC(=S)NNC(=O)c1csc(C)c1CC,-2,x,-13,2.1*,13
O=C(Cn1cc([N+](=O)[O-])cn1)Nc1ccn(Cc2c(F)c(F)c(F)c(F)c2F)n1,10,x,-3,0.9,3
CCc1nc(NCCCCCO)c2nnn(Cc3ccccc3F)c2n1,-14,x,17,1.7,-17
CN(CCOc1ccccc1)S(=O)(=O)c1ccc2oc3ccccc3c2c1,-65,x,-13,0.9,13
N#Cc1nc(COc2ccc(Br)cc2)oc1NCCCn1ccnc1,49,1,-19,2.2*,20
Cc1ccc(S(=O)(=O)N2CCN(CC(=O)NC3CCCc4ccccc43)CC2)cc1C (configuration not stated),14,x,11,2.1*,-11
O=C(O)c1cc(C(=O)O)c(-c2ccccc2)c(C(=O)O)c1,6,0.9,-6,1.1,6
COc1ccc(-c2nnc(NC(=O)c3ccc(S(=O)(=O)N4CCCc5ccccc54)cc3)o2)cc1,4,1,-7,0.9,7
CC(C)(C)CC(C)(C)Nc1c(-c2ccc(O)cc2)nc2cnccn12,-15,x,7,x,-7
CCCNC(=O)COc1ccc(S(=O)(=O)Nc2ccc(C)cc2)cc1,-13,x,25,0.9,-25
COc1ccc(CC(=O)N2N=C(C)CC2(O)c2cccnc2)cc1 (configuration not stated),-21,x,1,2.1*,-1
CN(CC(=O)Nc1ccc(Cl)cc1)CC(=O)Nc1cc(Cl)ccc1C#N,x,1.1,x,2.5*,x
ONC(=Nc1ccc(Cl)cc1)c1ccccc1,x,x,x,0.8,x
CCOc1ncccc1C(=O)OCc1cc(=O)n2c(n1)sc1ccccc12,x,0.9,x,x,x
CC1CCCCC1NC(=O)c1nn(C)c(=O)c2ccccc12 (configuration not stated),-9,0.8,78*,x,-78
OC(Cn1cncn1)(c1ccccc1)c1ccccc1,15,x,1,1,-1
Cc1ccc(CNC(=O)CCS(=O)(=O)c2cc(Br)cc3c2N(C(=O)C2CC2)CC3)o1,x,1.1,x,1.3,x
O=C1c2ccccc2C(O)(Cc2ccccc2)N1C1CCCCC1 (configuration not stated),92*,1,-37,1.1,37*
CCOc1ccccc1N(CC(=O)OC)S(C)(=O)=O,71*,1,-98,1.3,98*
COc1ccc(N2CCN(c3nc4c(c(=O)[nH]c(=O)n4C)n3CCCc3ccccc3)CC2)cc1,x,0.9,x,x,x
COc1ccc(OC)c(N(CC(=O)Nc2cccnc2)S(C)(=O)=O)c1,3,x,4,1,-4
O=C1CC(c2ccc(F)cc2)Cc2nc(NCC3CCCO3)ncc21 (configuration not stated),-8,x,-48,1,48*
CCOc1ccccc1N(CC(=O)N1CCCCCC1)S(C)(=O)=O,-23,1,10,1.2,-10
Cc1ccccc1S(=O)(=O)NNC(=O)C(=O)NNc1ccccn1,-12,x,11,2.4*,-11
SMILES,HUVEC tox IL1B,TNAP act mid DEA,IL1B NFkB pot,PLAP activator,NFkB transloc inh
COc1ccc(CNCc2cc3c(C(C)(C)C)nn(-c4ccccc4)c3[nH]c2=O)cc1,0,x,10,2.5*,-10
CCOc1cc(S(=O)(=O)N2CCCCCC2)ccc1F,16,x,1,0.8,-1
Cc1[nH]n(-c2ccccc2)c(=O)c1Sc1ccc(Cl)cc1,-2,x,13,1,-13
Cc1nn(-c2ccccc2)c(C)c1/C=N\NS(=O)(=O)c1ccc(Cl)cc1,-4,x,16,1.6,-16
Cc1ccc(NC(=S)C2=C(O)c3ccccc3N(C)S2(=O)=O)cc1,-22,x,-7,1.1,7
COc1cccc(C(O)c2cnc(C(C)C)n2C)c1OC (configuration not stated),x,1,x,1,x
CCOC(=O)c1[nH]nc(-c2cc(CC)c(O)cc2O)c1-c1cscn1,1,x,21,2.1*,-21
Cc1ccc(/C=C/C2=Cc3c(sc(NC(=O)CSc4n[nH]c(N)n4)c3C#N)C(C)(C)C2)o1,-23,0.9,-50,1.6,50*
COc1ccc(C2=CSC3=C(C(=O)c4cccc(S(=O)(=O)N(C)C)c4)CCN23)cc1,-8,x,2,2.9*,-2
O=C(CSc1nnc2c(n1)[nH]c1ccccc12)Nc1ccc2c(c1)OCO2,-16,x,0,1.2,0
Fc1ccccc1C(c1nnnn1C1CCCC1)N1CCN(Cc2ccccc2)CC1 (configuration not stated),88*,x,-77,x,77*
CNC(=O)CCCc1nc(-c2ccccc2Cl)no1,4,x,65*,0.9,-65
COc1ccc2nc(C)cc(SCC(=O)O)c2c1,18,1,-1,1.1,40*!
Cc1ccc(OCC(=O)Nc2sc3c(c2C#N)CCC3)cc1C,-10,x,-1,1,1
O=S(=O)(Nc1cccnc1Cl)c1ccc2c(c1)OCCO2,0,x,-10,1,10
Cc1cc(C)nc(SCc2nnc(SCC(=O)Nc3nc(-c4ccccc4)cs3)n2-c2ccccc2)n1,-2,x,7,2*,-7
Cc1cc(C)c(C#N)c(SCC(=O)OC2CCCCC2)n1,x,0.9,x,1,x
COc1ccc(C(=O)Oc2c(CN3CCOCC3)cc(Cl)c3cccnc23)cc1,-26,1,4,2*,-4
CCCCC(C(=O)NC1CCCC1)N(Cc1ccco1)C(=O)Cn1nnc(-c2ccc(F)cc2)n1 (configuration not stated),3,x,-1,2.2*,0
CCOCc1cn(CC(=O)c2ccc(Cl)cc2)c(C)nc1=N,81*,x,-5,0.6,5
CCCNc1ncnc2nc[nH]c12,x,1,x,1.3,x
CCOc1ccc(NC(=O)CN(C)CC(=O)Nc2ccccc2C#N)cc1OCC,10,1.1,7,1.8,-6
CC(C)CNC(=O)COC(=O)c1cncc(Br)c1,6,x,2,1,-2
Cc1cc(NC(=O)CSc2nc(C3CC3)nc3sc(C)c(C)c23)no1,11,x,2,1,-2
C=CCNC(=S)NNC(=O)c1cccc2ccccc12,-1,x,3,1.4,-3
CCN1CCCC1CNc1ncnc2c1[nH]c1ccc(Cl)cc12 (configuration not stated),10,0.9,5,2.1*,-5
O=C(Nc1ccc(F)cc1)c1cccc2c1C(=O)N(Cc1ccccn1)C2,94*,0.8,-10,1.4,10
Cc1cc(Br)ccc1OCC(=O)N1CCCCCC1,1,x,-3,1.2,4

# Screening data (PubChem BioAssay)
